HepG2 tox: qHTS for Inhibitors of TGF-b: Cytotox Counterscreen; HepG2 CAGA-GFP viability, ATP luminescence, 18 h; Potency, µM (titrated, usually from 46.1 µM), inactives show at the highest dose activity change, negative = cytotoxicity, most hits filed as cytotoxic; actives 0.76% (n = 410,000); AID 588856, 2011
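HepG2 CAGA-GFP cells (1000/well, DMEM with 1% FBS) received compound, then TGF-beta at 500 pg/mL final, and were incubated 18 hours at 37 degrees C. Viability was read by CellTiter-Glo luminescence. Media-only wells were set as complete cell-killing and DMSO as no toxicity.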
ATXN2 expr inh: Primary qHTS for Inhibitors of ATXN expression | Potency, µM (doses to about 57 µM), for inactives: at the highest dose activity change, negative = inhibition, usual class: inhibitors | HEK-293 ATXN2-luciferase reporter, luminescence, 24 h | actives 0.72% (n = 360,000); also: % is scaled to controls: 0 for no effect and ±100 for the full control effect; nearly all actives have a fitted effect of over 55% in size
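ATXN2-luciferase reporter cells (luciferase flanked by upstream and downstream ATXN2 gene portions) were treated 24 h at 37 °C with compounds at up to 57 uM. SteadyGlo luminescence gave expression; GF-AFC fluorescence gave viability.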
VP16 counter: VP16 counterscreen qHTS for inhibitors of ROR gamma transcriptional activity; Drosophila S2 Gal4-VP16 UAS-luciferase, luminescence, 20 h; Potency, µM (series often up to 53.6 µM), for inactives: at the top dose activity, negative = inhibition, actives largely listed as inhibitors; actives 3.5% (n = 310,000); AID 2546, 2010;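 also: Gal4-VP16 expression switched on by copper sulfate through the metallothionein promoter; % is scaled to controls: 0 for no effect and ±100 for the full control effect; nearly all actives have a fitted effect of over 50% in size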
TGFb inhibitor: qHTS for Inhibitors of TGF-b; HepG2 CAGA-GFP TGF-b/SMAD3 reporter, GFP fluorescence, 18 h; TGF-beta stimulated, 500 pg/mL final; Potency, µM (series often up to 46.1 µM), for the others: at the highest dose activity, negative = inhibition, hits mostly inhibitors; actives 1.2% (n = 410,000); AID 588855, 2011; also: % is scaled to controls: 0 for no effect and ±100 for the full control effect; nearly all actives have a fitted effect of over 65% in size
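HEPG2 CAGA-GFP reporter cells (1000/well, DMEM with 1% FBS) received compounds, then recombinant TGF-beta at 500 pg/mL final for 18 hours at 37 degrees C. Per-cell GFP summed per well was normalised to unstimulated and stimulated DMSO controls before curve fitting.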
S2 tox: Viability Counterscreen for Primary qHTS for Inhibitors of ATXN expression. AID 651635, 2014. Potency, µM (highest dose often 56.7 µM), usual class: cytotoxic. actives 0.49% (n = 400,000). S2 cells (HEK-293 line with an ATXN2-luciferase reporter) viability, CellTiter-Fluor protease fluorescence, 24 h; also: nearly all actives have a fitted effect of over 40% in size
RORgamma inh: qHTS for inhibitors of ROR gamma transcriptional activity; Nuclear receptor ROR-gamma (Mus musculus), P51450; Drosophila S2 Gal4-RORgamma UAS-luciferase reporter, 20 h; Potency, µM (highest dose often 53.6 µM), for the others: at the top dose activity change, negative = inhibition, hits mostly inhibitors; actives 5.4% (n = 310,000); AID 2551, 2010; also: % is scaled to controls: 0 for no effect and ±100 for the full control effect; nearly all actives have a fitted effect of over 60% in size
Target sequence (P51450 whole entry, looked up, the tested form may be a part): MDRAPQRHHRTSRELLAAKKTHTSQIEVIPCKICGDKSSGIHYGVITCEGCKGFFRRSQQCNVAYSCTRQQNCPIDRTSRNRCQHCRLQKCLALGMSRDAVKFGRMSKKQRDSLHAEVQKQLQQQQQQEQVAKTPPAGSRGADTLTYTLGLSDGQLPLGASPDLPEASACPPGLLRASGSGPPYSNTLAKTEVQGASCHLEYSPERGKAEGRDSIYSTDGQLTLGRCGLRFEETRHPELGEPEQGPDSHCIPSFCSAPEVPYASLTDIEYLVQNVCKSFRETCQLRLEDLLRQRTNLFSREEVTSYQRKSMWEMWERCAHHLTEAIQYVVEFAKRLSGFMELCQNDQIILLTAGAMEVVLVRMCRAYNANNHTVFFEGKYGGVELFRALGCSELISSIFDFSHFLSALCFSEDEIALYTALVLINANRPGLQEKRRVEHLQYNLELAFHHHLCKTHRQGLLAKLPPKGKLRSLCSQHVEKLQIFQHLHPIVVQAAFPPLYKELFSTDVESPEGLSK
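ROR gamma transcriptional activity was tracked as Gal4-UAS luciferase output in stably transfected Drosophila Schneider cells, with compound added 1 hr before 700 uM copper sulfate induction and a 20 hr ambient-temperature incubation.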
* hit, by the source's call; i = inactive; ? = inconclusive; . = not tested or not shown; [ ] = remark or other dose. Shown are actives, neighbours in structure and some others; about 6.1% of the full set was active somewhere. Calls follow the shape of the dose curve; as a rule, active = well fitted curve in the direction sought with a large enough effect; inconclusive = small, poorly fitted or top-dose-only effect, or another doubt; inactive = no such curve, though single readings can be large; an effect the other way counts as inactive or inconclusive. Potency is read from the fitted curve at half-maximal effect.

SMILES	HepG2 tox	ATXN2 expr inh	VP16 counter	TGFb inhibitor	S2 tox	RORgamma inh
COc1ccc(C)cc1NS(=O)(=O)c1ccc2c3c(cccc13)C(=O)N2	-61%	28µM*	.	?	?	.
CCn1c(CN2CCN(c3cccc(C)c3C)CC2)n[nH]c1=S	15%	-13%	7.1µM*	-5%	i	4µM*
CN(C)/C=N/c1nc2ccc3c(c2s1)CCCC3	-12%	78%	-5%	-3%	i	10µM*
Cc1cc(C)n(-c2ccc(C(=O)Nc3cccc([N+](=O)[O-])c3)cc2)n1	-22%	-31%	-12%	3%	i	43%
COc1ccc(/C(C)=N/Nc2ncc(Cl)cc2Cl)c(O)c1	-36%	-10%	0.79µM*	-26%	i	0.11µM*
CC1CCN(c2nc(CN3CCCCC3)nc3scc(-c4ccccc4)c23)CC1	-18%	?	22µM*	-18%	.	10µM*
COc1cc(NC(=O)c2ccccc2F)ccc1NC(=O)c1cc2ccccc2o1	0%	-19%	13µM*	2%	i	?
CC(C)c1ccc(S(=O)(=O)/N=C2/C=CC(=O)c3ccccc32)cc1	.	.	18µM*	.	.	?
COc1ccccc1CNC(=O)C1CCN(S(=O)(=O)c2ccc3c(c2)CCCN3C(C)=O)CC1	-1%	10%	.	-13%	i	.
CCC(OC(=O)c1ccc(S(C)(=O)=O)c([N+](=O)[O-])c1)C(=O)NC1C2CC3CC(C2)CC1C3 (configuration not stated)	5.6µM*	?	.	4.5µM*	6.3µM*	.
O=[N+]([O-])c1ccc(/C=C/C2=NN(c3ccccc3)C(c3ccco3)C2)cc1 (configuration not stated)	-8%	37%	20µM*	157%	i	?
Cc1c(Cl)cccc1NC(=O)c1cc2sccc2n1Cc1ccc(F)cc1	-11%	-18%	.	-3%	i	.
COc1cc(N(C)C)ccc1/C=C1\C=Cc2ccccc21	-29%	.	.	-3%	.	.
C[C@H](CO)N1C[C@H](C)[C@@H](CN(C)Cc2ccc(Cl)c(Cl)c2)Oc2c(NC(=O)C3CC3)cccc2C1=O	-40%	?	.	?	.	.
CCn1c(C)nc2cc(NC(=O)Nc3cccc(C(C)=O)c3)ccc21	-23%	.	14µM*	-8%	?	16µM*
Cc1ccc2oc(-c3cccc(NC(=O)COc4ccc(Cl)cc4C)c3C)nc2c1	1%	.	.	-11%	.	.
Cc1ccc2nc(Cl)c3nnnn3c2c1	6.3µM*	?	-4%[10 µM]	?	?	29%
CCN(CC)C1CC(=O)N(c2cccc(C)c2)C1=O (configuration not stated)	.	.	7.1µM*	.	.	-142%
CCCOc1ccc(N2C(=O)CC(SCCc3nc4ccccc4[nH]3)C2=O)cc1 (configuration not stated)	-30%	?	-19%	?	i	-3%
CCO[C@H]1[C@H](NC(=O)c2cccnc2)c2ccccc2C12CCN(C(=O)c1cc(C)n(C)n1)CC2	.	.	.	.	i	.
N#C/C(=N\Nc1cc(Cl)cc(Cl)c1)c1nnc2n1CCCCC2	-26%	-35%	6.3µM*	?	i	6.3µM*
CCNC(=S)NNc1ccccc1	10%	-18%	4µM*	-7%	i	0.71µM*
COc1ccc(OCC(=O)Nc2cccc3ncccc23)cc1	12%	-1%	-5%	18%	i	-2%
COc1ccc(C(=O)N2N=C(c3cccs3)CC2c2ccccc2O)cc1 (configuration not stated)	11µM*	0%	-4%	?	?	5%
CCCOc1ccccc1Cn1c(=O)sc2ccccc21	-13%	-5%	.	-13%	i	.
SMILES	HepG2 tox	ATXN2 expr inh	VP16 counter	TGFb inhibitor	S2 tox	RORgamma inh
COCCCNC(=O)C1CCN(c2cc(C)nc3c(-c4ccc(OC)c(OC)c4)c(C)nn23)CC1	7%	14%	.	-14%	i	.
CC(C)c1nn2c(=O)cc(COC(=O)c3cccc(NC(=O)c4cccs4)c3)nc2s1	-26%	.	.	3%	.	.
COc1cc(NC(=O)CC2C(=O)N(c3cccc(C)c3)C(=O)N2Cc2ccco2)cc(OC)c1 (configuration not stated)	-21%	.	.	-6%	.	.
O=c1c(Oc2ccccc2F)coc2cc(OCc3cnn(-c4ccccc4)c3)ccc12	-43%	.	2%	2%	i	-10%
CC1CN(S(=O)(=O)c2cc(C(=O)NCc3ccncc3)ccc2Cl)CC(C)O1 (configuration not stated)	-1%	-3%	.	3%	i	.
CCC/C=C(\CCC)C(NS(=O)(=O)CC12CCC(CC1=O)C2(C)C)c1ccc(C(=O)OC)cc1 (configuration not stated)	.	.	-20%	.	.	7%
O=C(N[C@@H]1C/C=C\C[C@H](CC(=O)N(CCO)Cc2ccccc2)C(=O)NC[C@@H](c2ccccc2)OC1=O)OCC1c2ccccc2-c2ccccc21	-66%	0%	.	7.9µM*	?	.
O=C(/C=C/c1ccc([N+](=O)[O-])s1)N1CCCC1	20µM*	.	13µM*	11µM*	?	6.3µM*
CC(=NNC(=S)N1CC2CCC(CC2)C1)c1cnccn1	-49%	?	.	3.2µM*	?	.
COc1ccc(CCNC(=S)NC(=O)c2cccc(Cl)c2)cc1OC	0%	?	?	-28%	i	11µM*
NC(=O)c1ccccc1N/C=C/C(=O)c1ccco1	-24%	13%	-9%	10%	i	-20%
Cc1cc(C)c(NC(=O)CSc2ccnc(=O)[nH]2)c(C)c1	0%	8%	.	-3%	i	.
COc1cc(-c2cc(C(=O)Nc3ccc(S(=O)(=O)Nc4ncccn4)cc3)c3ccccc3n2)cc(OC)c1OC	-10%	-5%	11µM*	-2%	i	-35%
C/C=C(\C)C(=O)OC(C)(C)[C@@H]1Cc2cc3ccc(=O)oc3cc2O1	-32%	-23%	.	6.3µM*	i	.
COc1ccc(CNc2cc(-c3ccoc3)ncn2)c(OC)c1	.	.	-9%	.	.	30%
CCOC(=O)c1cccc(NC(=O)CN2C(=O)CC(C)(C)Sc3ccccc32)c1	-21%	-23%	.	-8%	28µM*	.
CCOC(=O)C1(Cc2ccc(Cl)cc2)CCN(Cc2nccn2CC)CC1	-26%	-26%	13µM*	-7%	i	3.2µM*
Cc1ccc(C(=O)NNC(=O)c2cc3ccccc3cc2O)cc1	-26%	-24%	?	-2%	.	14µM*
